Assay outcomes (PubChem BioAssay)
GALC G270D act: enhancers of human galactocerebrosidase G270D mutant activity in cells. 0.1% of 45,000 active. 145M-Twi-hGALC-G270D cells, HMU-beta-Gal fluorescence, 48 h. Potency, µM (highest dose often 57.5 µM), hits mostly activators. AID 1159614; further: nearly all actives have a fitted effect of over 65% in size
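qHTS, 1536-well; 145M-Twi-hGALC-G270D cells (WT line also made) in DMEM/F12 + 10% FBS; compound incubation on live cells; HMU-β-gal 0.1 mM final, pH 5.2, NaTC; carbonate stop; fluorescence increase = enhanced residual activity.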
FH mod: Identification of activators of human fumarate hydratase by quantitative high-throughput screening | Fumarate hydratase, mitochondrial (Homo sapiens), P07954 | 0.22% of 54,000 active | Potency, µM (highest dose often 79.9 µM), most hits filed as inhibitors | FH coupled MDH/diaphorase resazurin fluorescence, 15 min; further: the screen sought activators but most active calls are inhibition curves; nearly all actives have a fitted effect of over 45% in size
NTMT1 inh: inhibitors of human N-terminal methyltransferase NTMT1 | Q9BV86 | NTMT1 MTase-Glo SAH luminescence, purified enzyme | Potency, µM (highest dose often 114 µM), most hits filed as inhibitors | 2.5% of 59,000 active; further: nearly all actives have a fitted effect of over 65% in size
Target sequence (Q9BV86 whole entry, looked up): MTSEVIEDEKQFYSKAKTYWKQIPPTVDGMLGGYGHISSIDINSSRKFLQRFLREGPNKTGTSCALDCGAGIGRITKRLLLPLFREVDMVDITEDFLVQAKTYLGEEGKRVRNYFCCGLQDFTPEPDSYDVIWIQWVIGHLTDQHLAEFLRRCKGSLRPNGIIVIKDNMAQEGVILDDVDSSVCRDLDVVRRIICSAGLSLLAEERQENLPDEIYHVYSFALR
Numbers stand for hits; ! = a repeat was not active; [ ] = another dose, or the depositor's remark. Many of the other results were omitted from the sample, so hits are more common in it than they were. The call rests on the fitted dose curve; in most records, active means well fitted curve in the direction sought with a large enough effect; inconclusive means small, poorly fitted or top-dose-only effect, or another doubt; inactive means no such curve, though single readings can be large; an effect the other way counts as inactive or inconclusive.

CC[C@H]1OC(=O)[C@H](C)C(=O)[C@H](C)[C@@H](O[C@H]2O[C@H](C)C[C@H](N(C)C)[C@H]2O)[C@](C)(OC)C[C@@H](C)C(=O)[C@H](C)[C@H]2N(CCCCn3cnc(-c4cccnc4)c3)C(=O)O[C@]12C was read as NTMT1 inh inactive.
For CCOC(=O)c1ccc(NC(=O)c2nsc3ccccc23)cc1 the results were GALC G270D act inactive, FH mod inactive and NTMT1 inh inconclusive.
Screening CC(C)c1ccccc1-c1nc(NCc2ccc(-c3cccnc3)cc2)c2ccccc2n1 returned NTMT1 inh inactive.
`CC1=C(CCC(C)O[C@@H]2O[C@H](CO)[C@@H](O)[C@H](O)[C@H]2O)C(C)(C)CCC1=O` (stereo partly specified) gave FH mod inactive and NTMT1 inh inactive.
Cc1ccc(-c2nc3ccccn3c2Nc2ccc3c(c2)OCO3)o1 was read as GALC G270D act inactive, FH mod inconclusive and NTMT1 inh 15.8µM.
Screening Nc1ccc2nc(-c3ccc(O)cc3)sc2c1 returned GALC G270D act inactive, FH mod inactive and NTMT1 inh 31.6µM.
Screening OCC(CO)(CO)NCC(O)Cn1c2ccc(Cl)cc2c2cc(Cl)ccc21 (stereo unspecified) returned FH mod inactive and NTMT1 inh 22.4µM.
Screening N#C/C(=C1/Nc2ccccc2S1)c1ccnc(OCc2ccc(CN3CCOCC3)cc2)n1 returned NTMT1 inh inactive.
`Cc1ccccc1-c1nc(CS(=O)(=O)CC(=O)NCc2cccc(Cl)c2)c(C)o1` gave GALC G270D act inactive, FH mod inactive and NTMT1 inh 89µM.
C[C@@H]1O[C@@H](O[C@H]2[C@H](O)[C@@H](O[C@@H]3O[C@H](CO)[C@@H](O)[C@H](O[C@@H]4O[C@H](CO)[C@@H](O)[C@H](O)[C@H]4O)[C@H]3O)[C@H](O[C@H]3CC[C@@]4(C)C(=CC[C@@H]5C4CC[C@@]4(C)C5C[C@@H]5OC6(CC[C@@](C)(CO[C@@H]7O[C@H](CO)[C@@H](O)[C@H](O)[C@H]7O)O6)[C@@H](C)[C@@H]54)C3)O[C@@H]2CO)[C@H](O)[C@H](O)[C@H]1O (stereo partly specified) was read as FH mod inactive[13.5 µM] and NTMT1 inh inactive[6.45 µM].
For C/C=C1/[C@H](O[C@@H]2O[C@H](CO)[C@@H](O)[C@H](O)[C@H]2O)OC=C(C(=O)OC)[C@H]1CC(=O)OCCc1ccc(O)c(O)c1 the results were FH mod inactive and NTMT1 inh inactive.
CC(C)(C)OC(=O)N1CCN(c2ccc(NCc3cncc(-c4ccc(C#N)cc4)c3)cc2)CC1 was read as NTMT1 inh inactive.
C[C@@H](NC(=O)c1cc(C(=O)N[C@@H](Cc2ccccc2)[C@H](O)CNC2CC2)cc(N(C)S(C)(=O)=O)c1)c1ccccc1 was read as FH mod inactive and NTMT1 inh inactive.
For CCc1ccc(NC(=O)Nc2cn(C)c(=O)c3ccccc23)cc1 the results were GALC G270D act inactive, FH mod 32µM[activator] and NTMT1 inh inconclusive.
Cc1ccc(-c2c(C(=O)CCl)n(CCCO)c3ncnc(N)c23)cc1 was read as FH mod inactive and NTMT1 inh inactive.
COc1cccc(C(=O)NCCc2nc3ccccc3n2CCOc2ccc(C)cc2)c1 was read as NTMT1 inh inactive.
CCc1cccc(C)c1NC(=O)CCS(=O)(=O)c1ccc2c(c1)oc(=O)n2C was read as GALC G270D act inactive, FH mod inactive and NTMT1 inh 39.8µM.
`Cc1cccc2c(C(=O)O)cc(Cl)nc12` gave NTMT1 inh inactive.
Screening O=C1NC(=O)C(c2cnc3ccccn23)=C1c1cn2c3c(cc(F)cc13)CN(C(=O)N1CCCCC1)CC2 returned FH mod inactive and NTMT1 inh 27µM!.
Screening C1=CCOCc2cc(ccc2OCCN2CCCC2)Nc2nccc(n2)-c2cccc(c2)OCC1 returned FH mod inactive and NTMT1 inh inconclusive.
For CCN(CCCNC(=O)c1cc2cc3ccc(OC)cc3nc2s1)c1cccc(C)c1 the results were GALC G270D act inactive, FH mod inactive and NTMT1 inh 79.4µM.
Nc1nc(NCc2ccc(-c3cccnc3)cc2)c2ccccc2n1 was read as NTMT1 inh inactive.
`O=C(NCc1cccc(F)c1)c1ccc(NC(=O)c2nsc3ccccc23)cc1` gave GALC G270D act inactive, FH mod inactive and NTMT1 inh 45µM.
FC(F)(F)c1ccccc1-c1nc(NCc2ccc(Br)cc2)c2ccccc2n1 was read as NTMT1 inh inactive.
`CNC(=O)c1ccc(NC(=O)c2nsc3ccccc23)cc1` gave GALC G270D act inactive, FH mod inactive and NTMT1 inh 40µM.
CC(C)c1nc2c(cnn2C)c(=O)n1N was read as NTMT1 inh inactive.
For Cc1cc(C)n2ncc(C(=O)Nc3ccccc3C)c2n1 the results were NTMT1 inh inactive.
For Cc1cccc(C)c1NC(=O)CCS(=O)(=O)c1ccc2c(c1)n(C)c(=O)c(=O)n2C the results were GALC G270D act inactive, FH mod inactive and NTMT1 inh inactive.
